HTR5A ag ctr = activates human HTR5A in OPRM1-OPRD1 agonist counter-screen | P47898 | HTR5A agonist assay, luminescence, cell-based | activation, % at 9.3 µM | 340,000 compounds, 0.61% hits; in the data active means activation mostly above about 9.5%, no sharp cut-off; inactive means mostly below about 7.6%;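 further: 0% = cells with vehicle only and 100% = reference agonist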
HTR5A inv ag = counter-screen for OPRM1-OPRD1 inverse agonists: human HTR5A inverse agonism | P47898 | inhibition, % at 9.3 µM | AID 504634 | HTR5A cell line, luminescence | 340,000 compounds, 0.083% hits; in the data active means inhibition mostly above about 23%, no sharp cut-off; inactive means mostly below about 18%;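 further: 0% = cells with DMSO and 100% = no-cell wells with DMSO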
HTR2A ag = activates the mouse 5-HT2A serotonin receptor; AID 624169; CHO-K1 mHTR2A beta-arrestin complementation, luminescence; percent of 30 µM serotonin response; activation, % at 7.6 µM; 360,000 compounds, 0.66% hits; P35363;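 active means activation above a run cutoff, the mean activation of all tested compounds plus 3 SD, cut at about 14% in these data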;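 further: 0% = plate median of compound wells and 100% = 30 µM serotonin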
Target sequence (P35363 whole entry, looked up): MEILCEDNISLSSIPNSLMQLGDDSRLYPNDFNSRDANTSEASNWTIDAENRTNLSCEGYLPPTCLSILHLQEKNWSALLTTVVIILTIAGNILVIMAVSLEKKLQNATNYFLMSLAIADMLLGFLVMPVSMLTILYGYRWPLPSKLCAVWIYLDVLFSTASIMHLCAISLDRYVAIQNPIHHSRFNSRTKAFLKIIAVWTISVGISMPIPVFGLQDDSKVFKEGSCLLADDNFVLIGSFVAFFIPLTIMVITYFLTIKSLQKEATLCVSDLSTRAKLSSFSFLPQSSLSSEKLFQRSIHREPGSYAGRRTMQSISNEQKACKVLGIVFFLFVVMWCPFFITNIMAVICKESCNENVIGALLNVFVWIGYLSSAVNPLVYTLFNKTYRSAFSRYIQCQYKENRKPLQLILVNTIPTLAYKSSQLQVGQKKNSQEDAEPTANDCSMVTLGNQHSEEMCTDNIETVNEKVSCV
MOR-DOR inv ag = inverse agonist of human OPRM1-OPRD1 heterodimerization | inhibition, % at 9.3 µM | cell-based MOR-DOR heterodimer luminescence, inverse agonism | 340,000 compounds, 0.21% hits | AID 504357; in the data active means inhibition above about 22%, passing the limit was not always enough;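 further: 0% = cells with DMSO and 100% = wells without cells with DMSO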
MOR-DOR ag = agonists of human mu-delta opioid receptor heterodimerization; P35372+P41143; cells, OPRM1-OPRD1 heterodimerization, luminescence; activation, % at 9.3 µM; 340,000 compounds, 0.3% hits; AID 504326; in the data active means activation above about 18%;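 further: 0% = vehicle-treated cells and 100% = reference agonist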
* hit, by the source's call; nt = no result given. Shown are actives, neighbours in structure and some others; about 1.6% of the full set was active somewhere.

SMILES	HTR5A ag ctr	HTR5A inv ag	HTR2A ag	MOR-DOR inv ag	MOR-DOR ag
Cc1ccc(-c2nc3ncccn3c2Nc2ccc3c(c2)OCCO3)cc1	10*	-1	-4	5	-1
O=C(c1cccnc1)c1cccnc1	-1	3	3	-15	2
CCN(CC)C(=O)CN1C(=O)c2cccc3cccc1c23	1	-5	-5	14	-3
Cc1cc(C)c(O)c(CN(C)Cc2cc(Cl)cc(Cl)c2O)c1	13*	-53	-1	-20	4
COc1ccc(NC(=O)C(Cl)=C(Cl)Cl)cn1	2	-17	0	3	-1
O=C(O)CSCC(=O)N1CCN(c2ccnc3cc(Cl)ccc23)CC1	11*	-39	3	11	-2
CCOc1ccc(NC(=O)Cc2ccc(S(=O)(=O)N3CCCCC3)cc2)cc1OCC	11*	14	-5	5	-1
Cc1c(OCC(=O)NCc2cccnc2)ccc2c3c(c(=O)oc12)CCC3	2	13	-3	22	-4
Cn1ncc2c(O/N=C(\N)c3ccc(C(F)(F)F)cc3)ncnc21	48*	1	5	-196	39*
Cc1ccc(N=Cc2cc(Cc3ccccc3Cl)cc([N+](=O)[O-])c2O)c(O)c1	12*	-12	-4	-77	11
CCOC(=O)N1CCc2c(sc3ncn(C)c(=O)c23)C1	0	-16	10	8	-2
O=C(Nc1ccc(N2CCN(C(=O)c3ccco3)CC2)cc1)c1ccc([N+](=O)[O-])cc1Cl	10*	0	0	-2	1
CSCCNC(=O)C1(C)CCN1C(=O)C/C=C/c1ccccc1 (stereo not drawn)	nt	nt	5	nt	nt
CSc1ccccc1NC(=O)C1(C)CCN1C(=O)Cc1ccc(-c2ccccc2)cc1 (stereo not drawn)	nt	nt	0	nt	nt
COc1ccc(CN2C(=O)C(CC(C)C)Nc3ncnc(N4CCN(c5ccccn5)CC4)c32)cc1 (stereo not drawn)	-1	13	-2	-14	2
CCOC(=O)c1c(SCCN2CCCC2)n(-c2ccccc2)c(=S)n(-c2ccccc2)c1=O	-4	14	-1	58*	-12
OC(c1cc(-c2ccc(C(F)(F)F)cc2)nc(C(F)(F)F)c1)C1CCCCN1 (stereo not drawn)	2	-8	8	-27	6
O=C(CN(C(=O)c1ccco1)c1cccc(F)c1)NCc1ccc(F)cc1	11*	-27	3	5	-1
Fc1ccc(-[n+]2nc(Nc3ccccc3)sc2-c2c3ccccc3cc3ccccc23)cc1	17*	-15	-14	-58	10
Cc1[nH]nc2nc(SCC(=O)NCCC3=CCCCC3)n(-c3ccc(Br)cc3)c(=N)c12	15*	-56	-5	-124	25*
CCN(CC)S(=O)(=O)c1ccc(SCC(=O)c2c(N)n(C3CC3)c(=O)[nH]c2=O)nc1	nt	nt	-9	nt	nt
Cc1ccc(SCc2[nH]nc3c2C2(C(=O)Nc4ccc(F)cc42)C(C#N)=C(N)O3)cc1 (stereo not drawn)	9	-24	1	3	-1
COC(Cc1nnc(SC)n1-c1ccc(Cl)cc1)OC	-4	13	-2	11	-2
OC(c1cccc(CN2CCCCC2)c1)c1ncc(-c2ccccc2Cl)[nH]1 (stereo not drawn)	nt	nt	-7	nt	nt
Cc1ccc(N(NC(=O)C(O)(c2ccccc2)c2ccccc2)C(=O)CCl)cc1	48*	11	3	-162	31*
SMILES	HTR5A ag ctr	HTR5A inv ag	HTR2A ag	MOR-DOR inv ag	MOR-DOR ag
O=C(Nc1cccc(Cl)c1)N1CCCC1	-2	3	-3	-3	1
CN(C)c1cccc(NC(=O)C2Cc3c(-c4cccnc4)ccnc3O2)c1 (stereo not drawn)	nt	nt	-4	nt	nt
Cc1ccc(CNC(=O)c2cc3c(=O)n(C)c4ccccc4c3n2C)o1	2	-4	9	16	-3
Cc1ccc(S(=O)(=O)NC(=O)C2(C)CCN2C(=O)Cc2cccs2)nc1 (stereo not drawn)	nt	nt	0	nt	nt
COC(=O)/C=C1\OCc2c(F)cccc21	nt	nt	0	nt	nt
O=C(Cc1ccc(Cl)cc1)NCCS(=O)(=O)N1CCN(c2ccccc2F)CC1	-1	-10	2	-7	1
N#C/C(=C\c1cccn1S(=O)(=O)c1cccc([N+](=O)[O-])c1)S(=O)(=O)c1ccc(F)cc1	nt	nt	0	nt	nt
CCOC(=O)[C@]12CCC=C1N(Cc1ccc(Cl)cc1Cl)C(=O)[C@H](CC(=O)NCc1ccccc1)C2	nt	nt	1	nt	nt
O=C(CSc1n[nH]c(-c2cccs2)n1)N1CCN(S(=O)(=O)c2ccc3ccccc3c2)CC1	9.8*	11	1	-23	4
Nc1nc2ccc(Cl)cc2cc1C(=O)NCCCN1CCOCC1	nt	nt	3	nt	nt
O=C(NCc1ccccc1)c1cc(C2COCCN2S(=O)(=O)c2cccs2)on1 (stereo not drawn)	nt	nt	9	nt	nt
c1ccc(-c2nc(C3CCCCC3)c3ccccc3n2)cc1	13*	-2	-1	-3	0
COc1cc(NC(=O)COc2cccc3c2OC(C)(C)C3)cc(OC)c1OC	14*	-50	4	1	0
NC(=O)c1ccccc1NC(=O)CS(=O)(=O)Cc1ccccc1	9.6*	-9	0	-18	3
Cc1ccc(Nc2nc(N)nc(CCl)n2)c(C)c1	63*	-27	-2	-300	61*
c1ccc(COc2ncnc3c2ncn3CCCNC2CCN(Cc3ccccc3)CC2)cc1	nt	nt	0	nt	nt
Cc1ccc2oc(C(=O)Nc3nonc3C)c(C)c2c1	11*	-1	9	-21	4
CC(=O)Nc1ccc(NC(=O)CCCN2C(=O)c3ccccc3C2=O)cc1	9.8*	-28	6	-9	2
CCC(=O)Nc1cccc(SC)c1	13*	15	4	-17	3
O=C(N/N=C/c1ccccc1OC(F)F)c1cc(-c2ccncc2)nc2ccccc12	12*	-3	1	-7	1
O=C(NCc1cccnc1)Nc1cccc(Cl)c1	-2	6	-11	6	-1
O=C(NC1CCCC1)C1C(c2ccc(C(F)(F)F)cc2)=Nc2ccccc2N1C(=O)c1ccccc1 (stereo not drawn)	nt	nt	-6	nt	nt
CC(C)(C)c1ccc(S(=O)(=O)NNC(=O)c2cc3ccccc3[nH]2)cc1	13*	-48	11	-73	15
CC(C)C[C@@H]1CN(CCCC[C@H]2CNC(=O)C(=O)N2CCC2CCCCC2)C(=O)C(=O)N1CCc1ccc(O)cc1	nt	nt	5	nt	nt
CC(C)(C)OC(=O)NCc1ccc(NC(=O)c2nc[nH]c2C(=O)N[C@@H](Cc2ccccc2)C(=O)OCc2ccccc2)cc1	25*	-105	2	-228	41*
SMILES	HTR5A ag ctr	HTR5A inv ag	HTR2A ag	MOR-DOR inv ag	MOR-DOR ag
COc1cccc(-c2nc(NCc3cccnc3)c3ccccc3n2)c1O	11*	-39	-3	5	-1
O=c1c2c(n3cnnc3n1-c1ccccc1)-c1ccccc1CC21CCCC1	13*	-7	6	18	-4
CCN(CC)CCN(C(=O)c1ccc(Br)s1)c1nc2cc3c(cc2s1)OCCO3	2	-17	-1	-14	3
COc1ccccc1Cc1c(-c2cccc(Br)c2)nc2ccc(Cl)cn12	nt	nt	-6	nt	nt
Cc1nn(-c2ccccc2)c(C)c1NC(=O)COC(=O)Cc1ccccc1F	12*	-15	1	15	-3
COc1ccc(CNC(=S)NNC(=O)c2cc3ccccc3o2)cc1	-4	11	6	0	0
